Laboratory results as given in PubChem BioAssay (EPA / NIEHS).
“And” between values parts separate entries of the source, which are not always exact repeats. Equal entries are not always repeated. Results filed as inconclusive are left out. The source made the active and inactive calls. How the source made its calls, unless noted: active means hit-call score of the fitted dose curve at least 0.9, where 1 is the maximum; inactive means score below 0.9.

What was measured:
[1] = target: Estrogen receptor (Homo sapiens) (UniProt P03372); experiment: CCTE_Deisenroth_AIME_384WELL_LUC_Inactive: CCTE's 384-well Estrogen Receptor Transactivation Assay without AIME metabolic competence (ERTA luciferase; metabolism negative), Deisenroth Lab (AID 2284038; active means hit-call score of the fitted dose curve at least 0.9, where 1 is the maximum;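 further: VM7Luc4E2 breast cells given medium preincubated 2 h with S9-free microspheres; hits raise estrogen receptor luciferase signal so potencies reflect agonists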)
How it was run: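 Chemicals (10-point series, 0.002 - 200 uM) were incubated 2 hours with alginate-water microsphere lids lacking S9, then the conditioned medium was transferred to VM7Luc4E2 breast cells for 24 hour. Luciferase induction was read by bioluminescence, fitted upward relative to 17beta-estradiol.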

[2] = target: Estrogen receptor (Homo sapiens) (UniProt P03372); experiment: CCTE_Deisenroth_AIME_384WELL_LUC_Shift: CCTE's 384-well Estrogen Receptor Transactivation Assay with AIME metabolic competence data shift (ERTA luciferase; difference in metabolism positive and negative), Deisenroth Lab (AID 2284041);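 further: shift is response with S9 minus without S9 so positive means metabolism raised ER signal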
How it was run: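 Here, parent compounds undergo 2 h phase I metabolism by PB/BNF-induced rat S9 before 24 h transactivation in VM7Luc4E2 cells; the curve models S9-positive minus S9-negative response over a 10-point series.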

[3] = CCTE_Shafer_MEA_dev_burst_rate: CCTE's Neural Network Formation Assay for Burst Rate, Shafer Lab (AID 2284042);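 on AC50: potency for loss of burst rate below DMSO control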
How it was run: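 Exposure ran continuously over 12 days of network development in rat cortical cultures, with compound refreshed during full media changes on DIV 5 and 9. Single-electrode bursts per recording time, well-mean over active electrodes, trapezoidal AUC across days 5–12, fitted downward relative to DMSO.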

[4] = CCTE_Shafer_MEA_dev_bursting_electrodes_number: CCTE's Neural Network Formation Assay for Number of Bursting Electrodes, Shafer Lab (AID 2284043; active means hit-call score of the fitted dose curve at least 0.9, where 1 is the maximum;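 on AC50: potency is for loss of bursting electrodes relative to DMSO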)
How it was run: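 Primary rat cortical neurons were cultured on PEI-coated 48-well MEA plates (16 electrodes/well) and exposed from plating through day 12, with compound renewed at feeds on DIV 5 and 9. Electrodes bursting ≥1 per 2 min were counted on DIV 5, 7, 9, 12; trapezoidal AUC taken.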

[5] = CCTE_Shafer_MEA_dev_per_burst_interspike_interval: CCTE's Neural Network Formation Assay for Burst Interspike Interval, Shafer Lab (AID 2284044);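 further: mean spike spacing inside bursts as AUC over recordings on days 5 7 9 12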;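 on AC50: potency for a decrease of within-burst interspike interval below DMSO level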
How it was run: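 Primary rat cortical neurons on 48-well MEA plates, exposed from day 0 through day 12, treatment renewed at DIV 5 and 9. Within-burst interspike interval recorded days 5, 7, 9, 12, well-averaged, summarised as AUC; negative fit versus DMSO.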

[6] = CCTE_Shafer_MEA_dev_interburst_interval_mean: CCTE's Neural Network Formation Assay for Mean Interburst Interval, Shafer Lab (AID 2284046);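 further: well-mean interburst interval of bursting electrodes as AUC over four recording days; curve fitted for decrease in interburst interval relative to DMSO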
How it was run: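 Primary rat cortical neurons on PEI-coated 48-well MEA plates (laminin added with cells at plating) (16 electrodes/well), exposed from plating day 0 with renewal at DIV 5 and 9. Mean inter-burst interval averaged over bursting electrodes, AUC across days 5, 7, 9, 12; DMSO baseline.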

[7] = CCTE_Shafer_MEA_dev_inter_network_spike_interval_mean: CCTE's Neural Network Formation Assay for Mean Inter-network Spike Interval, Shafer Lab (AID 2284047);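 on AC50: potency for a decrease in mean inter-network spike interval below DMSO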
How it was run: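 Mean time between consecutive network-spike peaks, recorded extracellularly (adaptive spike detection) on DIV 5, 7, 9 and 12, summarized as trapezoidal AUC. Rat cortical cultures on MEAs dosed continuously days 0–12, re-dosed at feeds; loss-of-signal fit relative to DMSO.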

[8] = CCTE_Shafer_MEA_dev_network_spike_number: CCTE's Neural Network Formation Assay for Number of Network Spikes, Shafer Lab (AID 2284048);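 further: synchronized bursts across electrodes counted on days 5 7 9 12 and integrated as AUC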;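 on AC50: fit as a loss of signal meaning fewer network spikes than DMSO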
How it was run: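 Primary rat cortical neurons were seeded at 1.5 x 10^5 cells/well on PEI-coated 16-electrode MEA wells with laminin, exposed from plating day 0, compound renewed at DIV 5 and 9. Network spikes were recorded on days 5, 7, 9, 12 and summarized as trapezoidal AUC versus DMSO.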

DIO2 (gene 1734) = experiment: CCTE_GLTED_hDIO2: CCTE's human Deiodinase 2 (DIO2) Inhibition Assay, Great Lakes Toxicology and Ecology Division (GLTED) Lab (AID 2284050; active means hit-call score of the fitted dose curve at least 0.9, where 1 is the maximum)
How it was run: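 In this cell-free test, chemicals are exposed to human deiodinase type 2 for 3 hours. Released iodide is determined spectrophotometrically via the Sandell-Kolthoff method, and signal loss relative to DMSO is fitted.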

[9] = CCTE_Shafer_MEA_dev_spike_duration_mean: CCTE's Neural Network Formation Assay for Mean Spike Duration, Shafer Lab (AID 2284051);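 further: mean network spike duration pooled as area under curve over DIV 5 to 12 recordings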;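 on AC50: potency for a decrease in mean network spike duration versus DMSO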
How it was run: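 Spontaneous activity was recorded on days 5, 7, 9 and 12 from rat cortical cultures grown on microelectrode arrays and dosed continuously from day 0, with media and compound renewed after the DIV 5 and 9 recordings. Network-spike duration was collapsed by area under the curve.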

[10] = CCTE_Shafer_MEA_dev_network_spike_duration_std: CCTE's Neural Network Formation Assay for Standard Deviation of Network Spike Duration, Shafer Lab (AID 2284052);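 further: hits are decreases in network spike duration SD versus DMSO vehicle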
How it was run: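 Network spike duration variability was collapsed across recordings on days 5, 7, 9 and 12 by trapezoidal area-under-curve and fitted downward against DMSO. Cultures were rat cortical neurons on PEI-coated MEA plates, dosed continuously from plating, refed with compound DIV 5/9.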

[11] = CCTE_Shafer_MEA_dev_per_network_spike_spike_number_mean: CCTE's Neural Network Formation Assay for Mean Number of Spikes in a Network Spike, Shafer Lab (AID 2284053);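 on AC50: fitted as decrease in spikes per network spike relative to DMSO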
How it was run: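 Mean spike count within each network spike, taken in a 0.05 s window at its peak, was recorded on days 5, 7, 9 and 12 and integrated as trapezoidal area under the curve. Rat cortical cultures on MEA plates received continuous compound from day 0, refreshed at medium changes on DIV 5 and 9.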

[12] = CCTE_Shafer_MEA_dev_per_network_spike_spike_percent: CCTE's Neural Network Formation Assay for Percent of Spikes in a Network Spike, Shafer Lab (AID 2284054)
How it was run: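 Primary rat cortical neurons on 16-electrode MEA wells (PEI-coated, laminin at plating), exposed from day 0 with renewal at DIV 5 and 9; spikes within 0.05 s of network-spike peaks over total spikes, AUC across days 5, 7, 9, 12.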

DIO3 (gene 1735) = experiment: CCTE_GLTED_hDIO3: CCTE's human Deiodinase 3 (DIO3) Inhibition Assay, Great Lakes Toxicology and Ecology Division (GLTED) Lab (AID 2284055; active means hit-call score of the fitted dose curve at least 0.9, where 1 is the maximum;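 on AC50: potency is for inhibition seen as loss of released iodide signal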)
How it was run: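 Enzyme activity is tracked as iodide release from substrate by recombinant human DIO3 over 3 h with chemical present. A second Sandell-Kolthoff step converts iodide to an absorbance signal, fitted relative to DMSO.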

[13] = CCTE_Shafer_MEA_acute_AB: CCTE's Alamar Blue Assay for Cytotoxicity in the Neural Acute Assay, Shafer Lab (AID 2284069; active means hit-call score of the fitted dose curve at least 0.9, where 1 is the maximum;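 further: active compounds lower the viability signal compared with DMSO wells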)
How it was run: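 Resazurin reduction (CellTiter Blue, 1:6 in fresh medium) read at ex 544/em 590 nm marks viability loss relative to DMSO. Cells: primary rat cortical neuron networks on microelectrode arrays, treated after baseline recording at 13 or 15 days in vitro.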

[14] = CCTE_Shafer_MEA_dev_LDH: CCTE's Lactate Dehydrogenase Assay for Cytotoxicity in the Neural Network Formation Assay, Shafer Lab (AID 2284068; active means hit-call score of the fitted dose curve at least 0.9, where 1 is the maximum;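 further: exposure for twelve days from plating with re-dosing on DIV 5 and 9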)
How it was run: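 Primary rat cortical neurons were cultured on PEI-coated MEA plates and exposed from plating through day 12, with compound renewed at medium changes on DIV 5 and 9. LDH activity was read spectrophotometrically; loss of signal versus DMSO indicates reduced viability.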

[15] = CCTE_Shafer_MEA_dev_AB: CCTE's Alamar Blue Assay for Cytotoxicity in the Neural Network Formation Assay, Shafer Lab (AID 2284083; active means hit-call score of the fitted dose curve at least 0.9, where 1 is the maximum;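 further: resazurin reduction fluorescence as viability of cultured neurons; twelve days of exposure from plating with re-dosing on DIV 5 and 9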)
How it was run: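 Resazurin fluorescence, relative to DMSO, gauges viability after twelve days of exposure that began at plating of rat cortical neurons (1.5 x 10^5 cells/well, 48-well MEA); treatment renewed with full medium exchange on DIV 5 and 9.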

[16] = UKN5_HCS_SBAD2_cell_viability: Viability Assessment in the University of Konstanz (UKN) Leist Lab Neurite Outgrowth Assay in human iPSC-derived immature Dorsal Root Ganglia Neurons (UKN5) (AID 2284056)
How it was run: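 iPSC-derived immature peripheral neurons (SBAD2) seeded on Matrigel with CHIR99021, SU5402 and DAPT, dosed 1 h later for 24 h. Viability from Hoechst H-33342 and calcein-AM live staining, high-content imaging; bidirectional fit versus DMSO.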

[17] = UKN5_HCS_SBAD2_neurite_outgrowth: University of Konstanz (UKN) Leist Lab Neurite Outgrowth Assay in human iPSC-derived immature Dorsal Root Ganglia Neurons (UKN5) (AID 2284070); conditions: actives raise or lower the signal
How it was run: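 SBAD2 neurons, 24 h compound treatment, calcein-AM neurite area via HCS imaging; DMSO baseline, gain or loss of signal.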

Measured: AC50

Sequence of Estrogen receptor (Homo sapiens) (P03372 whole entry, looked up): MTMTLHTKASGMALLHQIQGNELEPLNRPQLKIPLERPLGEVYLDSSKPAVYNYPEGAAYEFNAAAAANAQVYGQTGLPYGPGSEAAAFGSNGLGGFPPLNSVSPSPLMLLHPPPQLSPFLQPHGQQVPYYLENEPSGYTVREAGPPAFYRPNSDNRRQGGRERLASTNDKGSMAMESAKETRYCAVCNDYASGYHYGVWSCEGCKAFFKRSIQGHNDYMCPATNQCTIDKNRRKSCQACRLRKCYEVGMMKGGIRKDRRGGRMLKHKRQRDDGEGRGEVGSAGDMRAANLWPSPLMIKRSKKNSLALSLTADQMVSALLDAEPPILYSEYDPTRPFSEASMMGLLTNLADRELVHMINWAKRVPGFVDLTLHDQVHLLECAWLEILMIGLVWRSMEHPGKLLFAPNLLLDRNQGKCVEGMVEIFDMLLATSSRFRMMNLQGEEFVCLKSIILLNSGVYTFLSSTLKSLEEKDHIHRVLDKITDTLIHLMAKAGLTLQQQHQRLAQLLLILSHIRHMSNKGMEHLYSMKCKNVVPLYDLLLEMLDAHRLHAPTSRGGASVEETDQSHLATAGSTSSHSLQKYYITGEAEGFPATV

CCNc1nc(Cl)nc(NC(C)C)n1
active: DIO3 (gene 1735) 21.7 µM
not listed: [14] | [15] | [16] | [17]
inactive: all other assays above

COP(N)(=O)SC (stereo not drawn)
active: [4] 0.0901 µM
not listed: DIO2 (gene 1734) | DIO3 (gene 1735) | [13] | [16] | [17]
inactive: all other assays above

CNC(=O)ON=CC(C)(C)SC
active: [11] 0.549 µM
not listed: [1] | [2] | [4] | DIO2 (gene 1734) | DIO3 (gene 1735) | [16] | [17]
inactive: all other assays above

CC(C)Oc1cc(-n2nc(C(C)(C)C)oc2=O)c(Cl)cc1Cl
inactive: [13]

CS/C(C)=N/OC(=O)N(C)SN(C)C(=O)O/N=C(\C)SC
inactive: [13]

N#Cc1nn(-c2c(Cl)cc(C(F)(F)F)cc2Cl)c(N)c1S(=O)C(F)(F)F (stereo not drawn)
active: DIO2 (gene 1734) 29.6 µM | [12] 4.41 µM | DIO3 (gene 1735) 1.13 µM | [14] 23.8 µM
not listed: [1] | [2] | [16] | [17]
inactive: all other assays above

CCOP(=S)(OCC)SCn1c(=O)oc2cc(Cl)ccc21
inactive: [13]

CON(C)C(=O)Nc1ccc(Cl)c(Cl)c1
inactive: [13]

COP(=S)(OC)Oc1nc(Cl)c(Cl)cc1Cl
not listed: [1] | [2] | DIO2 (gene 1734) | DIO3 (gene 1735) | [13] | [16] | [17]
inactive: all other assays above

CN(C)C(=S)SSC(=S)N(C)C
active: [3] 12.7 nM | [4] 0.00933 µM | [5] 22.7 nM | [6] 11.6 nM | [7] 11.6 nM | [8] 5.54 nM | DIO2 (gene 1734) 55.7 µM | [9] 0.00527 µM | [10] 7.05 nM | [11] 0.00976 µM | [12] 0.00821 µM | DIO3 (gene 1735) 43.1 µM | [14] 0.00506 µM | [15] 0.012 µM

CCCC1COC(Cn2cncn2)(c2ccc(Cl)cc2Cl)O1 (stereo not drawn)
inactive: [13]

Fc1ccc(Oc2ccnc3cc(Cl)cc(Cl)c23)cc1
inactive: [13]
active: DIO2 (gene 1734) 10.1 µM | DIO3 (gene 1735) 0.965 µM

Cc1ccc(-c2c(Cl)nc(C#N)n2S(=O)(=O)N(C)C)cc1
inactive: [5] | [6] | [7] | [10] | [12] | DIO3 (gene 1735) | [13]
active: [3] 15200 nM | [4] 22.3 µM | [8] 30200 nM | DIO2 (gene 1734) 81.8 µM | [9] 29.7 µM | [11] 14.4 µM | [14] 30.3 µM | [15] 50 µM

C=CCC1=C(C)[C@@H](OC(=O)[C@@H]2[C@@H](C=C(C)C)C2(C)C)CC1=O
active: [4] 10 µM | [15] 1.98 µM
inactive: [3] | [5] | [6] | [7] | [8] | [10] | [11] | [12] | [13]

COc1ccc(C(c2ccc(OC)cc2)C(Cl)(Cl)Cl)cc1
inactive: [3] | [5] | [6] | [7] | [8]
active: [4] 6.57 µM | [9] 2.99 µM | [10] 1970 nM | [11] 9.95 µM | [12] 3.28 µM | [14] 4.87 µM | [15] 12.2 µM

CCCCNC(=O)n1c(NC(=O)OC)nc2ccccc21
active: [4] 15 µM | [11] 15 µM | [17] 7.98 µM
not listed: [1] | [2] | DIO2 (gene 1734) | DIO3 (gene 1735) | [13] | [14]
inactive: all other assays above

CC1COC(Cn2cncn2)(c2ccc(Oc3ccc(Cl)cc3)cc2Cl)O1 (stereo not drawn)
inactive: [13]

CCCN(CCC)c1c([N+](=O)[O-])cc(S(N)(=O)=O)cc1[N+](=O)[O-]
active: DIO2 (gene 1734) 141 µM | DIO3 (gene 1735) 160 µM
inactive: [13]

N#CC(CCc1ccc(Cl)cc1)(Cn1cncn1)c1ccccc1 (stereo not drawn)
inactive: [13]

OC(c1ccc(Cl)cc1)(c1cncnc1)c1ccccc1Cl (stereo not drawn)
inactive: [13]

CO/C=C(/C(=O)OC)c1ccccc1Oc1cc(Oc2ccccc2C#N)ncn1
inactive: [13]
active: [3] 1.14 µM and 1.39 µM | [4] 1.42 µM and 912 nM | [5] 2.3 µM and 2.54 µM | [6] 2.29 µM and 1.06 µM | [7] 1.64 µM and 17 nM | [8] 948 nM and 767 nM | [9] 1.08 µM and 874 nM | [10] 840 nM and 974 nM | [11] 1.49 µM and 1.1 µM | [12] 1.83 µM and 433 nM | [14] 507 nM and 1.41 µM | [15] 1.73 µM and 2.19 µM

COC(=O)C(C)Oc1ccc(Oc2ccc(Cl)cc2Cl)cc1 (stereo not drawn)
inactive: [13]

CCCCOC(=O)c1ccccc1C(=O)OCCCC
active: [4] 78.4 µM | [9] 50 µM | [11] 72.1 µM | [14] 50 µM
inactive: [3] | [5] | [6] | [7] | [8] | [10] | [12] | [15]
